Screening results (PubChem BioAssay)
eIF4H inh: human eIF4H binding inhibitors, primary screen, translation initiation inhibitor project, biochemical, uHTS, fluorescence polarization | Eukaryotic translation initiation factor 4H (Homo sapiens), Q15056 | eIF4H fluorescence polarization binding assay | inhibition, % at 35 µM | actives 0.94% (n = 290,000) | AID 2012, 2009;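 note: calls also rest on retests at 20 µM and on dose response follow-up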
PABP1 MLLE inh: inhibitors of PABP1 MLLE–PAM2 peptide binding, primary screen, biochemical, fluorescence polarization, FITC-PAM2, GST-MLLE; inhibition, % at 20 µM; actives 0.36% (n = 360,000); in the data active = inhibition above about 35%, passing the limit was not always enough;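 note: plate controls were DMSO wells with GST-MLLE for no effect and wells lacking GST-MLLE protein for full effect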
PABP polyA inh: PABP poly(A) RNA binding inhibitors, primary screen, biochemical, fluorescence polarization, uHTS. calls only at 35 µM. actives 1% (n = 290,000);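 note: calls also rest on retests at 20 µM and on dose response follow-up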
A3G deaminase: APOBEC3G DNA deaminase inhibitors, primary screen, biochemical, fluorescence, single-stranded DNA substrate, uHTS; DNA dC->dU-editing enzyme APOBEC-3G (Homo sapiens), Q9HC16; recombinant A3G, ssDNA deamination FAM/TAMRA fluorescence; inhibition, % at 20 µM; actives 0.28% (n = 330,000); AID 493012, 2011;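 active = inhibition of at least 40% at 20 µM, with no more than 30% in the related APOBEC3A deaminase screen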;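 note: plate controls were DMSO wells with A3G for no effect and wells lacking A3G enzyme for full effect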
A3A deaminase: APOBEC3A ssDNA deaminase inhibitors, primary screen, selectivity assay for APOBEC3G inhibitor project, biochemical, FAM/TAMRA oligo cleavage fluorescence | DNA dC->dU-editing enzyme APOBEC-3A (Homo sapiens), P31941 | recombinant A3A, FAM/TAMRA ssDNA deamination fluorescence | inhibition, % at 20 µM | actives 0.41% (n = 330,000) | AID 493011, 2011;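 active = at least 40% inhibition at 20 µM here, with at most 30% in a related deaminase screen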;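 note: plate controls were A3A with DMSO for no effect and wells lacking A3A enzyme for full effect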
Target sequence (P31941 whole entry, looked up): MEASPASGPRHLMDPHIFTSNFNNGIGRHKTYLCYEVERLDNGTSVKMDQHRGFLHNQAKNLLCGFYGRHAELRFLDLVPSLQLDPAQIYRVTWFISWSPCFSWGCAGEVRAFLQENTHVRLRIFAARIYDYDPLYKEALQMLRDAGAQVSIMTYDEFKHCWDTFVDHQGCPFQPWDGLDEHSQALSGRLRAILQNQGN
PHOSPHO1 block: PubChem AID 1565; inhibition, % at 13.3 µM; Phosphoethanolamine/phosphocholine phosphatase (Homo sapiens), Q8TCT1; recombinant PHOSPHO1, absorbance phosphatase assay; actives 1.1% (n = 290,000); in the data active = inhibition above about 60%
Target sequence (Q8TCT1 whole entry, looked up): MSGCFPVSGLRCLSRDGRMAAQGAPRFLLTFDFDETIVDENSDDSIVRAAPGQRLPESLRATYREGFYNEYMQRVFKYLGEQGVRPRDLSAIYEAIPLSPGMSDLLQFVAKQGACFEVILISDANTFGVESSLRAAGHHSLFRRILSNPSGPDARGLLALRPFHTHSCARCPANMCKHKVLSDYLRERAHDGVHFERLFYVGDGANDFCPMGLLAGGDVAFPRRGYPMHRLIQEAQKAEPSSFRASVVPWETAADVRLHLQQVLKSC
* = called active by the depositor; i = inactive; ? = inconclusive; nt = no result given; + = active, no number. An excerpt weighted towards active compounds, which were near 2.6% of everything screened. Unless noted, the rule behind the calls is not given here.

SMILES | eIF4H inh | PABP1 MLLE inh | PABP polyA inh | A3G deaminase | A3A deaminase | PHOSPHO1 block
O=C1CCCC2=C1C(c1cccs1)Nc1ccc3ncccc3c12 (stereo unspecified) | -7 | 10 | i | -5 | 3 | 34
CCC(C)c1ccc(NC(=S)NCc2ccccc2OC)cc1 (stereo unspecified) | 4 | -55 | i | nt | nt | 41
Cc1nn(-c2nnc(C)c(=O)[nH]2)c(C)c1SCC(=O)Nc1ccc(C(C)C)cc1 | 4 | 0 | i | -3 | -1 | 62*
CCN1c2ccccc2-c2nc3ccccc3n2C1c1cccs1 (stereo unspecified) | 4 | -6 | i | 5 | 0 | -21
O=C(/C=C/c1cccc([N+](=O)[O-])c1)N1CCN(c2ccccc2F)CC1 | -8 | 4 | i | -3 | 3 | -8
CCN1/C(=C/c2ccc3cc(C)cc(C)c3[n+]2CC)Sc2cc(C)ccc21 | -42 | -171 | i | nt | nt | -100
O=[N+]([O-])c1ccc(C2Nc3cccc4cccc(c34)N2)cc1 | 97* | 6 | + | nt | nt | -5
COc1ccccc1Oc1ncnc2sccc12 | -5 | -7 | i | -6 | -2 | 61*
Cc1ccc(-n2c(C)cc(/C=c3/sc4nc5ccccc5n4c3=O)c2C)cc1 | 21 | nt | i | -6 | -4 | 62*
c1coc(-c2nc3ccccc3nc2-c2ccco2)c1 | 102* | 32 | + | 70 | 73 | 28
COc1ccc(S(=O)(=O)N(CC(=O)Nc2ccc3c(c2)OCO3)c2ccccc2OC)cc1 | -5 | -12 | i | -4 | -3 | 9
N#Cc1c2n(c(=S)n(-c3ccc(F)cc3)c1=O)CCCCC2 | 5 | 29 | i | -4 | -3 | 38
COc1ccc(O)c(/C=N/NC(=S)Nc2cccnc2)c1 | 12 | 41* | i | -5 | -5 | -83
Cc1ccc(/C=c2/sc3nnc(-c4ccccc4Cl)n3c2=O)o1 | -1 | -13 | i | 5 | 11 | 92*
CCN1CCN(c2nc3ccccc3nc2C(C#N)S(=O)(=O)c2ccc(C)cc2)CC1 (stereo unspecified) | ? | 18 | ? | -10 | -1 | 2
O=C(Nc1cc(S(=O)(=O)N2CCOCC2)ccc1O)c1ccc(S(=O)(=O)N2CCCCC2)cc1 | nt | 13 | nt | -5 | 0 | nt
COCCn1c(SCC(=O)N(C)c2c(N)n(Cc3ccccc3)c(=O)[nH]c2=O)nnc1-c1cccc(C)c1 | nt | 0 | nt | -4 | 0 | nt
CN1CCc2c(sc3c2C(=O)NC(c2ccccc2)N3)C1 (stereo unspecified) | 63* | -48 | + | -7 | -3 | 13
O=C(/C=C/c1ccco1)N1CCc2ccccc21 | 18* | 8 | i | -3 | 1 | -10
O=C(NCCc1ccccc1)c1ccc2nc(-c3ccco3)c(-c3ccco3)nc2c1 | 88* | 16 | + | 77 | 96 | 53
Cc1ccc(/C=N/n2nnnc2N)cc1[N+](=O)[O-] | 0 | 5 | i | -5 | -3 | 13
Cn1c(CSCc2ccc(Cl)cc2)nnc1SCC(=O)Nc1nc2ccccc2s1 | -3 | 2 | i | 4 | 1 | 73*
CC(=O)Nc1ccc(C(=O)CSc2ncn(-c3ccccc3)n2)cc1 | -6 | 41* | i | 0 | 0 | -3
N#CC1=C(N)n2c(s/c(=C\c3ccco3)c2=O)=C(C#N)C1c1ccco1 (stereo unspecified) | 99* | -46 | + | 72 | 91 | 13
O=C(CN1CCCC1c1ccc2c(c1)OCCO2)NC(=O)Nc1ccccc1 (stereo unspecified) | nt | -7 | nt | 0 | 3 | nt
SMILES | eIF4H inh | PABP1 MLLE inh | PABP polyA inh | A3G deaminase | A3A deaminase | PHOSPHO1 block
COc1c2c(c(OC)c3c1c(=O)c1ccccc1n3C)OCO2 | nt | 19 | nt | nt | nt | nt
CC(=O)Nc1ccc2c(CN3C(=O)NC(C)(c4ccc(C)cc4)C3=O)cc(=O)oc2c1 (stereo unspecified) | 14 | -8 | i | -5 | 1 | -4
O=c1c2ccccc2c(C=Nc2ccccc2O)c(O)n1-c1nccs1 | 116 | -67 | + | -6 | -2 | -21
C=CCSC1=C(C#N)C(c2ccccc2OCC)C(C#N)C(=O)N1 (stereo unspecified) | 1 | 41* | i | -2 | -5 | 89*
COc1cccc(CNCc2ccccc2Br)c1OC | 17 | 1 | i | -7 | -6 | 14
CCCCC(CC)Cn1c(N)c(C#N)c2nc3ccccc3nc21 (stereo unspecified) | 68* | -14 | + | -1 | 5 | 9
CC(C)CNC1=CC(=O)CC(c2ccco2)C1 (stereo unspecified) | 108* | 6 | + | 3 | 7 | 4
COc1ccc(-c2cc(-c3n[nH]c(=S)n3-c3ccccc3OC)[nH]n2)cc1 | 1 | -41 | i | -7 | -2 | 67*
COc1ccc(Nc2nnc(SCC(=O)c3cc(C)n(CC4CCCO4)c3C)s2)cc1 (stereo unspecified) | -1 | -53 | i | -4 | 0 | 98*
CCN1/C(=C2\OC(=S)N(C)C2=O)C=Cc2ccccc21 | 11 | -23 | i | -9 | -2 | 2
CC(C)OC(=O)c1ccc(N2CCN(c3ccccc3F)CC2)nc1 | 0 | -2 | i | -8 | -2 | 42
COc1ccc(S(=O)(=O)Nc2nnc(CC(C)(C)C)s2)cc1 | -14 | 32 | i | -12 | 27 | 28
O=C(N/N=C/c1cn(Cc2ccccc2)c2ccccc12)c1cc(O)cc(O)c1 | 62* | -5 | i | -1 | 14 | 8
O=c1c2ccccc2nc(SCc2nc(-c3ccccc3)no2)n1-c1ccc(F)cc1 | 87* | -8 | + | -10 | 2 | 6
O=C(NCc1ccc(F)cc1)C(c1ccncc1)N(C(=O)c1csnn1)C1CC1 (stereo unspecified) | -11 | 4 | i | -4 | -3 | 38
CCCN(C(=O)COC(=O)c1cc(CC)c(C)s1)c1c(N)n(Cc2ccccc2)c(=O)[nH]c1=O | nt | 11 | nt | 5 | 9 | nt
Cc1cc(C(=O)OCC(=O)Nc2c(F)cccc2F)c(C)n1-c1ccccc1 | 8 | -2 | i | -2 | 5 | 64*
CCOC(=O)c1c(S(=O)(=O)N2CCCC(C(=O)Nc3ccc(C)cn3)C2)c(C)n(C)c1C (stereo unspecified) | nt | -7 | nt | -1 | 0 | 64*
CCOC(=O)C1CCN(C(=O)C2CCCN2S(=O)(=O)c2ccc(Cl)cc2)CC1 (stereo unspecified) | -6 | -2 | i | -4 | -8 | 11
CC(C)(C)C(=O)C1=C(O)C(=O)N(c2ccccc2)C1c1ccccc1 (stereo unspecified) | 82 | 9 | i | -3 | -3 | 39
